The sample as a whole holds a higher share of hits than the screen did.
DT40 TDP1 CPT – qHTS for Inhibitors of human tyrosyl-DNA phosphodiesterase 1 (TDP1): qHTS in cells in presence of CPT | chicken DT40 Tdp1-/-;hTDP1 cells + 20 nM CPT, ATP luminescence, 48 h | Potency, µM (top dose mostly 46.2 µM), for the others: at the highest dose activity change, negative = growth inhibition, actives largely listed as inhibitors | hit rate 12% among 420,000; further: potency means the concentration at half of the fitted maximal effect; nearly all actives have a fitted effect of over 55% in size
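Chicken DT40 Tdp1-/- cells complemented with human TDP1, 400 cells/well, exposed to compounds plus 20 nM camptothecin for at least 48 h at 37 C; viability read as ATP content by CellTiter-Glo luminescence.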
TDP1 cell noCPT – qHTS for Inhibitors of human tyrosyl-DNA phosphodiesterase 1 (TDP1): qHTS in cells in absence of CPT; hit rate 15% among 420,000; Potency, µM (titrated, usually from 46.2 µM), for inactives: at the top dose activity change, negative = growth inhibition, actives largely listed as inhibitors; DT40 Tdp1-/- hTDP1 cells, no CPT, ATP luminescence, 48 h; further: potency means the concentration at half of the fitted maximal effect; nearly all actives have a fitted effect of over 55% in size
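Growth kinetics read by CellTiter-Glo luminescence after ≥48 hr at 37 °C. Cells: DT40 Tdp1-/- stably carrying human TDP1, 400 per well, compound exposure in the absence of CPT (DMSO vehicle).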
HT1080 IDH1KD tx – qHTS for induction of synthetic lethality in tumor cells producing 2HG: qHTS for the HT-1080-IDH1KD cell line; HT-1080 IDH1 knockdown viability, ATP luminescence, 48 h; Potency, µM (series often up to 46.1 µM), inactives show top-dose activity, negative = toxicity, usual class: cytotoxic; hit rate 2% among 360,000;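 further: potency means the concentration at half of the fitted maximal effect; 0% = DMSO wells and -100% = cell-free medium wells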
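Cytotoxicity counter-line: IDH1KD HT-1080, 48 h, CellTiter-Glo. Curves classed by r2, magnitude and activity.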
ALOX12 inh – Primary qHTS assay for inhibitors of human arachidonate 12S-lipoxygenase (ALOX12): Round 2; purified 12hLO, xylenol orange hydroperoxide absorbance; Potency, µM (highest dose often 108 µM), for inactives: at the top dose activity change, negative = inhibition, usual class: inhibitors; hit rate 1.1% among 580,000; AID 1671190, 2021; further: potency means the concentration at half of the fitted maximal effect
Target sequence (P18054 whole entry, looked up): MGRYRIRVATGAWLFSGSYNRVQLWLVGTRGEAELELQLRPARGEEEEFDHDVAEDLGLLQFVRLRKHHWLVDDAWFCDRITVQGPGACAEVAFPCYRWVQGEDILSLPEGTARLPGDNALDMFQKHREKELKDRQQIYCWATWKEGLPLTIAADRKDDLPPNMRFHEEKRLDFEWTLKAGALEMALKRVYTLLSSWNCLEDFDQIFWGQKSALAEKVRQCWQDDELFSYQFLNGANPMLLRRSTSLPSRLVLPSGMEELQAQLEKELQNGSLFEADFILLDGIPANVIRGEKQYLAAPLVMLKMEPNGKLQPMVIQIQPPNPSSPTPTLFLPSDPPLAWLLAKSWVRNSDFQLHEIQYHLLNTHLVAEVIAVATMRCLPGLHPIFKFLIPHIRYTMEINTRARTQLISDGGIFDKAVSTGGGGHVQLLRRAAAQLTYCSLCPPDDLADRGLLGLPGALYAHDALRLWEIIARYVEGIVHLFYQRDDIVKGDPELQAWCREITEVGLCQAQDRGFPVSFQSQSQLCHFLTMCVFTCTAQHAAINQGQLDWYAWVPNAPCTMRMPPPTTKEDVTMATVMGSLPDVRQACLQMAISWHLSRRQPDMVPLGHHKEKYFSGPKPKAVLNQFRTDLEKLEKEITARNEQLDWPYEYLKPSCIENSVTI
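Hydroperoxide product was detected by ferrous iron/xylenol orange as the 573 to 405 nm absorbance ratio. Arachidonic acid at 40 uM (final) was turned over for 30 min at room temperature by 150 nM human 12hLO, pH 7.0 Hepes buffer, after 15 min compound preincubation.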
IL-1B inflam inh – qHTS for Inhibitors of Inflammasome Signaling: IL-1-beta AlphaLISA Primary Screen | activity change, % at 57.5 µM | hit rate 4.7% among 360,000 | THP-1 LPS/ATP IL-1B secretion, AlphaLISA, 16 h; stronger effect = lower value; in the data active means activity change below about -50%; inconclusive means mostly about -30% to -49%
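Secreted IL-1B measured by AlphaLISA bead assay after 16 h compound exposure of THP-1 cells; compounds (final up to 57.5 uM) added 1 h before LPS (250 ng/mL) and ATP (1.25 mM) stimulation; lower signal means less secretion.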
HT1080NT lethal – qHTS for induction of synthetic lethality in tumor cells producing 2HG: qHTS for the HT-1080-NT fibrosarcoma cell line. HT-1080-NT fibrosarcoma viability, CellTiter-Glo ATP luminescence, 48 h. Potency, µM (doses to about 46.1 µM), for the others: top-dose activity, negative = less viability, actives largely listed as cytotoxic. hit rate 1.6% among 360,000;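 further: NT is the 2HG producing partner of a matched IDH1 knockdown line; potency means the concentration at half of the fitted maximal effect; 0% = DMSO-treated cells and -100% = media-only wells without cells; nearly all actives have a fitted effect of over 55% in size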
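A 48-hour cytotoxicity screen used HT-1080-NT cells plated 2 hours before compound delivery. ATP-based CellTiter-Glo luminescence measured viability, normalized to DMSO and no-cell controls.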
An asterisk follows results filed as active; ? = inconclusive; . = no result given; [ ] = another dose, or the depositor's remark. Unless noted, the call rests on the fitted dose curve; in most records, active means well fitted curve in the direction sought with a large enough effect; inconclusive means small, poorly fitted or top-dose-only effect, or another doubt; inactive means no such curve, though single readings can be large; an effect the other way counts as inactive or inconclusive. Unless noted, on the % scale 0 is the no-effect control and ±100 the full control effect.

SMILES	DT40 TDP1 CPT	TDP1 cell noCPT	HT1080 IDH1KD tx	ALOX12 inh	IL-1B inflam inh	HT1080NT lethal
CCn1c(C)cc(C(=O)CN2C(=O)c3ccccc3S2(=O)=O)c1C	3%	-9%	0%	-3%	-8	8%
O=C(Nc1ccccc1)Nc1cccc(-c2nnco2)c1	-4%	?	0%	.	9	20%
COCCN(Cc1ccccc1)C(=O)c1cccc(S(=O)(=O)N2CCN(c3ccc(F)cc3)CC2)c1	?	18µM*	-11%	-4%	-20	0%
CCc1cc(-c2n[nH]c(C)c2-c2nc3ccccc3n2C)c(O)cc1O	?	18µM*	?	-22%	?	?
Cc1cc(NC(=O)COc2ccccc2)ccc1Cl	-8%	-14%	8%	188%	-13	-1%
CSc1ccc(CCNC(=O)C(C)n2c(C)c3cnn(-c4ccccc4)c(=O)c3c2C)cc1 (centres undefined)	26µM*	?	.	?	.	.
O=C(O)C1CC=CCC1C(=O)Nc1ccccc1Cl (centres undefined)	?	23µM*	23%	1%	10	12%
Cc1ccc2[nH]c(C)cc(=S)c2c1	13µM*	16µM*	23µM*	-21%	-69*	?
O=c1cc(N2CCCCC2)c(-c2ccccc2)nn1Cc1ccc(Cl)cc1Cl	?	18µM*	?	?	-2	?
O=C(CNc1cccc(OC(F)(F)F)c1)N1CCNC1=O	.	.	.	32%	.	.
Nc1ccc([N+](=O)[O-])cc1NS(=O)(=O)c1ccc2ccccc2c1	.	.	.	-24%	.	.
O=C1CC(c2ccccc2)Cc2[nH]c(=O)c(C(=O)Nc3ccc(F)cc3)cc21 (centres undefined)	-2%	5%	.	-2%	.	.
Cc1cc(C)c2c(N)c(-c3nnc(SCc4ccc(Cl)cc4)n3C)sc2n1	-4%	?	8%	194%	23	6%
O=C(c1ccc(N2CCN(C(=O)c3ccc(F)c(F)c3)CC2)cc1)c1cccc(F)c1	23µM*	13µM*	-10%	?	-21	-19%
O=C(c1ccc2[nH]ncc2c1)N1CCOCC12CCN(CCCc1ccccc1)CC2	.	.	.	6%[176 µM]	.	.
O=c1cc(CN2CCN(c3ccc(Cl)c(Cl)c3)CC2)c2ccccc2o1	-88%	15µM*	-16%	-22%	18	-2%
CC(C)(C)c1ccc(-c2nc(C#N)c(N3CCC(C(N)=O)CC3)o2)cc1	15%	?	?	-20%	-94*	?
N#CCC(=O)N/N=C/c1ccc(N2N=C(c3ccccc3)CC2c2ccccc2)cc1 (centres undefined)	23µM*	18µM*	-20%	-17%	-7	?
Cc1nn(-c2ccccc2)c(Cl)c1/C=C/C(=O)c1ccccc1	?	?	?	.	-95*	?
COc1ccc(C2C=C(c3ccccc3)Nc3ncnn32)cc1 (centres undefined)	18µM*	?	10%	0%	-19	16%
CCc1ccc2oc(=O)cc(CN3CCN(CC(=O)NC4CCCC4)CC3)c2c1	.	.	.	-8%	.	.
O=C(CN1CCCC1)Nc1nc(-c2ccc(Cl)cc2)cs1	26µM*	16µM*	-6%	.	-11	-23%

High-throughput results deposited in PubChem by National Center for Advancing Translational Sciences (NCATS).
